“And” between values parts separate entries of the source, which are not always exact repeats. Equal entries are not always repeated. The campaign covered roughly 330,000 compounds. About 3,800 (1.2%) were called active. Rule as the data show it: active = inhibition above about 15%; inconclusive = no clear call, values can overlap the other calls; inactive = below that. Many of the other results were omitted from the sample, so actives are more common in it than they were. More than one record can exist for a structure, and the calls need not agree.

In this assay the target is NAD-dependent protein deacylase sirtuin-5, mitochondrial (Homo sapiens) (UniProt Q9NXA8). Nature of the assay: SIRT5 desuccinylase inhibitors, primary screen, biochemical, fluorescence imaging, single point, set 5 (AID 652115). Particulars: Purified SirT5, succinyl-peptide AMC, trypsin-coupled fluorescence; at 15 µM; stronger effect = higher value.
Chain of NAD-dependent protein deacylase sirtuin-5, mitochondrial (Homo sapiens) (Q9NXA8 whole entry, looked up): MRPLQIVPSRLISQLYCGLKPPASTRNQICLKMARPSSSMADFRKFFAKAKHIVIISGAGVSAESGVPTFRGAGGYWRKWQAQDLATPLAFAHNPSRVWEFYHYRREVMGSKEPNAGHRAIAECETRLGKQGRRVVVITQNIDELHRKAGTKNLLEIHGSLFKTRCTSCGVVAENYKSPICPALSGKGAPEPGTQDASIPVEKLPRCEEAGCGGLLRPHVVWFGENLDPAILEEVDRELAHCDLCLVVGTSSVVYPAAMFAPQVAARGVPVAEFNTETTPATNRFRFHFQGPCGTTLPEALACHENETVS
Consider `CCN(CCn1cccn1)C(=O)CC1C(=O)NCCN1Cc1cccc(OC)c1OC` (stereo unspecified), for which the inhibition was 16.5% (active).

Consider `C[C@@H](O)C#Cc1cnc2c(c1)C(=O)N([C@@H](C)CO)C[C@H](C)[C@H](CN(C)Cc1cncnc1)O2`, for which the inhibition was 8.12% (inactive).

`CN1c2ccc(-c3cccc(F)c3)cc2[C@@H]2[C@@H](CCN2C(=O)Nc2ccccc2F)[C@@H]1CO`: the inhibition was -18.1% (inactive).

In the case of `CN(C)C(=O)C[C@@H]1CC[C@@H](NC(=O)NC2CCCC2)[C@@H](CO)O1`, the inhibition was 1.11% (inactive).

As to `O=C1NN(c2ccccc2)C(=O)/C1=C/c1ccc(-c2cccc(C(=O)O)c2)o1`, the inhibition was 8.67% (inactive).

As for `COc1ccc(CN(C)C[C@@H]2OCCCC[C@@H](C)Oc3ccc(NC(=O)Nc4ccc(C(F)(F)F)cc4)cc3C(=O)N([C@H](C)CO)C[C@H]2C)cc1`, the inhibition was 6.39% (inactive).

As for `O=C(C[C@H]1CC[C@H]2[C@@H](COC[C@@H](O)CN2C(=O)Nc2ccc(C(F)(F)F)cc2)O1)NC1Cc2ccccc2C1`, the inhibition is -1.39% (inactive).

For the molecule `Cn1cnc(CCNC(=O)C[C@@H]2CC[C@H]3[C@@H](COC[C@@H](O)CN3C(=O)Nc3ccc(Cl)cc3)O2)c1`, the inhibition is -1.27% (inactive).

`C[C@H]1CN([C@@H](C)CO)C(=O)c2cc(NS(C)(=O)=O)ccc2O[C@H]1CN(C)C(=O)Nc1ccc(C(F)(F)F)cc1`: the inhibition is -4.07% (inactive).

In the case of `CCCC#Cc1ccc([C@H]2[C@@H](CO)N3CCCCN(S(=O)(=O)CC)C[C@H]23)cc1`, the inhibition is -3.78% (inactive).

As to `C[C@H]1CN([C@@H](C)CO)C(=O)c2ccccc2-c2ccccc2CO[C@H]1CN(C)C(=O)Nc1ccc(-c2ccccc2)cc1`, the inhibition was 16.8% (active).

Consider `CC1(C)N=C(N)NC(Nc2ccc(Cl)cc2)=N1`, for which the inhibition was 24.2% (active).

For `CN1C(=O)c2cc(NC(=O)C3CCOCC3)ccc2OC[C@H]2O[C@@H](CC(=O)NCC3CCCCC3)CC[C@@H]21`, the inhibition is 12.7% (inactive).

Turning to `CC(C)CC#Cc1cnc2c(c1)C(=O)N([C@H](C)CO)C[C@H](C)[C@H](CN(C)CC1CCOCC1)O2`, the inhibition was 23% (active).

With `O=C(Cn1ncc2c3ccccc3n(Cc3ccccc3)c2c1=O)NCCCN1CCOCC1`, the inhibition is 0.065% (inactive).

In the case of `C[C@@H]1CCCCO[C@H](CN(C)Cc2ccc(Cl)c(Cl)c2)[C@H](C)CN([C@@H](C)CO)C(=O)c2cc(NC(=O)CCC(F)(F)F)ccc2O1`, the inhibition is 11% (inactive).

Take `CCOC(=O)c1cnc2nc(SCc3ccccc3Cl)[nH]n2c1=O`: the inhibition was -0.638% (inactive).

On to `CO[C@H]1CN(C)C(=O)c2ccc(NC(=O)Nc3ccc(Cl)cc3)cc2OC[C@H](C)N(C(=O)Nc2c(C)noc2C)C[C@@H]1C`, for which the inhibition was -0.008% (inactive).

Consider `CO[C@@H]1CN(C)C(=O)c2cc(NS(C)(=O)=O)ccc2OC[C@H](C)N(C(=O)C2CC2)C[C@@H]1C`, for which the inhibition is 1.74% (inactive).

In the case of `Cc1ccccc1S(=O)(=O)N[C@H]1CC[C@H](CCn2cc(-c3ccc(F)cc3)nn2)O[C@H]1CO`, the inhibition was -0.59% (inactive).

For the molecule `COc1ccccc1S(=O)(=O)N1C[C@@H]2N[C@H](C1)C2c1ccc(-c2cccc(C)c2)cc1` (stereo partly specified), the inhibition was 1.28% (inactive) and 16.2% (active).

As to `C[C@@H]1CN([C@H](C)CO)S(=O)(=O)c2ccc(-c3cccc(F)c3)cc2O[C@H]1CN(C)S(=O)(=O)c1ccc(F)cc1`, the inhibition is 16.1% (active).

With `Cc1ccccc1NC(=O)c1cnn(-c2ccccc2)c1NC(=O)c1ccco1`, the inhibition is 3.74% (inactive).

On to `C[C@H](CO)N1C[C@H](C)[C@H](CN(C)C(=O)c2ccccn2)Oc2ncc(-c3ccccc3F)cc2C1=O`, for which the inhibition was 0.464% (inactive).

`O=[N+]([O-])c1ccc2c(c1)Nc1nc3ccccc3nc1N2`: the inhibition was 1.03% (inactive).

Regarding `COC1=C/C(=C/c2c(N)n3nc(CC(=O)N4CCOCC4)sc3nc2=O)C=CC1=O`, the inhibition is 15.9% (active).

`O=S(=O)(Cc1ccccc1)N1CCCCN2[C@@H](CO)[C@@H](c3ccc(-c4ccc(F)cc4)cc3)[C@@H]2C1`: the inhibition was 4.06% (inactive).

With `COCC(=O)N(C)C[C@H]1Oc2cc(C#C[C@@H](C)O)ccc2S(=O)(=O)N([C@H](C)CO)C[C@H]1C`, the inhibition is -5.34% (inactive).

`COc1ccc(NC(=O)c2ccccc2CC[N+](=O)[O-])cc1`: the inhibition was -2.27% (inactive).

On to `COc1ccc(Cl)cc1NC(=O)CN(C)Cc1ccc(OC)c(OC)c1`, for which the inhibition is -4.51% (inactive).

Take `C[C@H]1CN([C@@H](C)CO)C(=O)c2cc(C3=CCCCC3)cnc2O[C@@H]1CN(C)C(=O)c1ccc(F)cc1`: the inhibition was 1.19% (inactive).

Turning to `CN(C)CCCCCN(C)Cc1cc2ccccc2o1`, the inhibition is 36.8% (active).

As for `C[C@@H](O)C#Cc1cnc2c(c1)C(=O)N([C@@H](C)CO)C[C@H](C)[C@H](CN(C)C(=O)c1ccccc1F)O2`, the inhibition is 2.03% (inactive).

For the molecule `C#CCOc1ccc(/C=C2/C(=O)NN(c3ccccc3)C2=O)cc1OC`, the inhibition was 98.1% (active).

For `C[C@H](CO)N1C[C@H](C)[C@@H](CN(C)CC2CCOCC2)Oc2ncc(C#Cc3ccc(F)cc3)cc2C1=O`, the inhibition was -1.14% (inactive).

`N#C[C@H]1[C@H](c2ccc(-c3cccc(F)c3)cc2)[C@@H](CO)N1C(=O)NC1CCCC1`: the inhibition was 3.71% (inactive).

`C[C@@H]1CN([C@@H](C)CO)S(=O)(=O)c2ccc(/C=C/c3ccccc3)cc2O[C@H]1CN(C)Cc1ccccc1`: the inhibition was -1.92% (inactive).

In the case of `COCCNC(=O)C[C@H]1C[C@H]2c3cc(NS(C)(=O)=O)ccc3O[C@H]2[C@H](CO)O1`, the inhibition was -4.62% (inactive).

Consider `Cc1noc(C)c1NC(=O)N(C)C[C@@H]1Oc2cc(Br)ccc2S(=O)(=O)N([C@@H](C)CO)C[C@H]1C`, for which the inhibition is -3.62% (inactive) and 22.1% (active).

Regarding `CCCN1[C@@H]2c3ccc(C4=CCCC4)c(=O)n3C[C@@H]2[C@@H](CO)[C@@H]1C(=O)NCc1ccccn1`, the inhibition is -0.978% (inactive).

As to `C[C@H]1CN([C@@H](C)CO)S(=O)(=O)c2ccc(-c3cccc(C#N)c3)cc2O[C@H]1CN(C)CC1CC1`, the inhibition is -0.017% (inactive).

For the molecule `CCCNC(=O)C[C@H]1C[C@@H]2c3cc(NC(=O)NC4CCCC4)ccc3O[C@@H]2[C@@H](CO)O1`, the inhibition is -4.3% (inactive).

For the molecule `CN(C)Cc1cn(CC[C@H]2CC[C@H](NS(=O)(=O)c3ccccc3)[C@@H](CO)O2)nn1`, the inhibition was -3.23% (inactive).

Consider `Cc1cccnc1NC(=O)Cn1c(=O)oc2ccccc21`, for which the inhibition is -0.084% (inactive).

On to `C[C@@H]1CN([C@H](C)CO)C(=O)CCCn2cc(nn2)CO[C@@H]1CN(C)Cc1ccccc1C(=O)O`, for which the inhibition was -0.401% (inactive).

Take `O=C(C1CCCCC1)N1C[C@@H]2N[C@H](C1)C2c1ccc(-c2cccc(F)c2)cc1` (stereo partly specified): the inhibition was 1.22% (inactive) and 3.71% (inactive).

Regarding `COc1ccc(OC)c(-n2c(=S)[nH]c3cc(C(=O)N4CCCCC4)ccc3c2=O)c1`, the inhibition is -0.433% (inactive).

As for `C[C@H]1CN([C@@H](C)CO)C(=O)c2cc(-c3cccc(F)c3)cnc2O[C@@H]1CN(C)C(=O)c1ccccn1`, the inhibition was 0.073% (inactive).

In the case of `Cc1ccc(C(=O)N/C(=C\c2ccc(F)cc2)C(=O)NCCN2CCOCC2)cc1`, the inhibition was -1.92% (inactive).

As for `COc1ccccc1CNC(=O)C[C@H]1C[C@@H]2c3cc(NC(=O)Nc4ccccc4F)ccc3O[C@@H]2[C@H](CO)O1`, the inhibition is -5.72% (inactive).

Consider `Cc1ccc(S(=O)(=O)N(C)C[C@@H]2Oc3cc(C4=CCCC4)ccc3S(=O)(=O)N([C@@H](C)CO)C[C@@H]2C)cc1`, for which the inhibition is 8.8% (inactive).

Take `C[C@H](CO)N1C[C@H](C)[C@@H](CN(C)Cc2ccc(-c3ccccc3)cc2)Oc2ccc(NC(=O)CCC(F)(F)F)cc2CC1=O`: the inhibition is 16.8% (active).

Consider `CCCNC(=O)N1C[C@H](C)[C@@H](OC)CN(C)C(=O)c2ccc(NS(C)(=O)=O)cc2OC[C@@H]1C`, for which the inhibition is -4.54% (inactive).

For the molecule `CCOC(=O)c1c(-c2ccccc2)oc2cc(Br)c(O)cc12`, the inhibition was 0.164% (inactive).

In the case of `CCCCNC(=O)C[C@@H]1C[C@@]2(C(=O)OC)CC(C)(C)CC=C2N(Cc2ccco2)C1=O`, the inhibition is 21.7% (active).

As for `O=C(N[C@@H]1CC[C@@H](CC(=O)N2CCc3ccccc3C2)O[C@H]1CO)C1CC1`, the inhibition was 3.34% (inactive).

Take `O=C(c1cccc(S(=O)(=O)N2CCCC2)c1)N(Cc1ccco1)C1CCS(=O)(=O)C1` (stereo unspecified): the inhibition was 18.1% (active).

Regarding `C=CCC[C@H](Cc1ccc(F)cc1)C(=O)OC[C@@H](NC(=O)[C@@H](CC=C)CC(=O)N[C@H](CO)Cc1ccccc1)C(C)(C)C`, the inhibition is 0.931% (inactive).

Turning to `COc1cccc(S(=O)(=O)N2CCC3(CC2)CN[C@H](CO)c2c3c3ccc(OC)cc3n2C)c1`, the inhibition is 1.64% (inactive).

In the case of `C[C@H]1CN([C@@H](C)CO)C(=O)c2c(c3ccccc3n2C)-c2ccccc2CO[C@H]1CN(C)S(=O)(=O)c1ccc(C#N)cc1`, the inhibition was 3.54% (inactive).

Regarding `CN1CCN(C(=O)C[C@H]2CC[C@@H](NC(=O)c3ccc4c(c3)OCO4)[C@H](CO)O2)CC1`, the inhibition was 1.96% (inactive).

As for `COc1cccc(S(=O)(=O)N2[C@@H]3CNC[C@H]2C3c2ccc(-c3cccc(C(=O)N(C)C)c3)cc2)c1` (stereo partly specified), the inhibition is 3.63% (inactive) and 4.46% (inactive).

With `Cc1cccc(C(=O)NCc2nnc(SC(C)C(=O)Nc3nnc(C)s3)n2C)c1` (stereo unspecified), the inhibition was 21.7% (active).

Turning to `COCC(=O)N[C@@H]1C[C@@H]2O[C@@H](CO)CC[C@@H]2O[C@@H]1CCc1ccc(-c2ccccc2)cc1`, the inhibition is -3.27% (inactive).

In the case of `COc1ccccc1CN1[C@H](CO)[C@H](c2ccccc2)C12CN(C(=O)c1ccccn1)C2`, the inhibition was -0.913% (inactive).

As for `COc1cccc(S(=O)(=O)N2C[C@@H]3N[C@H](C2)C3c2ccc(-c3cccc(C(=O)N(C)C)c3)cc2)c1` (stereo partly specified), the inhibition is 1.44% (inactive) and 6.3% (inactive).

`CCC(=O)N1[C@H](C(=O)NC2CCC2)[C@@H](CO)[C@@H]2Cn3c(cccc3=O)[C@@H]21`: the inhibition was -8.06% (inactive).

For the molecule `C[C@@H]1CCCCO[C@H](CN(C)S(=O)(=O)c2ccc(F)cc2)[C@H](C)CN([C@@H](C)CO)C(=O)c2cc(NS(=O)(=O)c3ccccc3)ccc2O1`, the inhibition is 4.58% (inactive).

Turning to `Cc1ccc(S(=O)(=O)Nc2ccc3c(c2)CC(=O)N([C@@H](C)CO)C[C@H](C)[C@H](CN(C)Cc2ccc(C(=O)Nc4ccccc4N)cc2)O3)cc1`, the inhibition was 3.56% (inactive).

For the molecule `COCC(=O)Nc1ccc2c(c1)C(=O)N(C)C[C@@H](OC)[C@@H](C)CN(C(=O)Cc1ccccn1)[C@@H](C)CO2`, the inhibition was -3.53% (inactive).

As to `COc1ccc2c3c([nH]c2c1)[C@H](CO)N(Cc1ccccc1)CC31CCN(C(=O)c2ccccn2)CC1`, the inhibition is -0.283% (inactive).

Source of the values: PubChem BioAssay AID652115 (Broad Institute, 2013).
